Screening results from PubChem BioAssay.
Shown are actives, neighbours in structure and some others; about 6.9% of the full set was active somewhere.
L3MBTL1 inh = L3MBTL1 (human) inhibition. Potency, µM (top dose mostly 57.1 µM), without a hit: at the top dose activity, negative = inhibition, most hits filed as inhibitors. AlphaScreen L3MBTL1–H3K9me1 peptide binding. AID 485360. Q9Y468. actives 0.66% (n = 230,000); also: % is scaled to controls: 0 for no effect and ±100 for the full control effect; nearly all actives have a fitted effect of over 60% in size
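AlphaScreen assay: L3MBTL1 (50 nM final) was preincubated 30 min at room temperature with biotinylated H3(1-15)K9me1 peptide (75 nM final), then 30 min with library compounds; streptavidin donor and nickel chelate acceptor beads (10 ug/mL final) added, 30 min dark.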
HP1b chromo inh = HP1-beta chromodomain-methylated histone interaction inhibition. P83916. AlphaScreen HP1-beta / biotin-H3K9me3 peptide binding. Potency, µM (highest dose often 114 µM), without a hit: top-dose activity change, negative = inhibition, actives largely listed as inhibitors. actives 0.56% (n = 390,000). AID 540317; also: nearly all actives have a fitted effect of over 70% in size
Target sequence (P83916 whole entry, looked up): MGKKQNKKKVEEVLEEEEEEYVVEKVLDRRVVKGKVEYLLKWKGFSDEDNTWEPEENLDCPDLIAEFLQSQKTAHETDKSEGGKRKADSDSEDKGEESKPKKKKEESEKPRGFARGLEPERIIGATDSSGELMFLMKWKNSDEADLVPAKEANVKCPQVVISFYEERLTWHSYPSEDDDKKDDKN
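Compound inhibition of the preformed complex between 50 nM HP1-beta and 50 nM biotinylated H3K9me3 peptide was read by AlphaScreen. Buffer was PBS pH 7.4 with 0.01% Tween-20. Incubations ran 30 min at room temperature, with 10 ug/mL donor/acceptor beads.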
BAZ2B block = inhibitors of human BAZ2B bromodomain | AID 504333 | Potency, µM (doses to about 114 µM), without a hit: at the highest dose activity change, negative = inhibition, hits mostly inhibitors | actives 4.4% (n = 360,000) | AlphaScreen BAZ2B-H3K14Ac peptide displacement; also: % is scaled to controls: 0 for no effect and ±100 for the full control effect; nearly all actives have a fitted effect of over 60% in size
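Inhibition is scored as reduced AlphaScreen emission. The BAZ2B/b-H3(5-23)K14Ac complex (50 nM each) in PBS pH 7.4, 0.01% Tween-20 meets compound (up to 110 uM) for 30 min at RT before bead addition.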
PLK1 PBD inh = blocks phosphopeptide binding to human PLK1 polo-box domain; P53350; AID 720504; Potency, µM, inactives show max response, negative = inhibition, actives largely listed as inhibitors; actives 2.8% (n = 360,000); Plk1 PBD binding of FITC phosphopeptide, fluorescence polarization; also: series mostly up to about 57 µM; % is scaled to controls: 0 for no effect and ±100 for the full control effect; nearly all actives have a fitted effect of over 65% in size
JMJD2A Tudor = blocks the human JMJD2A Tudor domain | AlphaScreen JMJD2A-Tudor / H3K4me3 peptide binding | Potency, µM (series often up to 114 µM), inactives show top-dose activity change, negative = inhibition, hits mostly inhibitors | actives 4.4% (n = 390,000) | AID 504339; also: % is scaled to controls: 0 for no effect and ±100 for the full control effect; nearly all actives have a fitted effect of over 50% in size
VDR inhibitor = inhibitors of human vitamin D receptor; P11473; VDR-SRC2-3 peptide fluorescence polarization, 2 h; Potency, µM, for inactives: max response, negative = inhibition, most hits filed as inhibitors; actives 0.93% (n = 400,000); also: % is scaled to controls: 0 for no effect and ±100 for the full control effect
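Signal is fluorescence polarization, reporting how far test compounds block the interaction of VDR with the SRC2-3 coregulator peptide after a 2 h room-temperature incubation.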
* hit, by the source's call; ? = inconclusive; . = no result given; [ ] = dose if it differs, or a comment. Calls follow the shape of the dose curve; as a rule, active = well fitted curve in the direction sought with a large enough effect; inconclusive = small, poorly fitted or top-dose-only effect, or another doubt; inactive = no such curve, though single readings can be large; an effect the other way counts as inactive or inconclusive. Potency is read from the fitted curve at half-maximal effect.

SMILES | L3MBTL1 inh | HP1b chromo inh | BAZ2B block | PLK1 PBD inh | JMJD2A Tudor | VDR inhibitor
COc1cccc(OC)c1C(=O)NCCSC1CCCCC1 | 5% | -17% | -18% | 27µM* | -24% | ?
CC(C)(C)NC(=S)NC(=O)C12CCC3CC(CC(C3)C1)C2 | -7% | 3% | 71µM* | -8% | ? | -2%
Nc1c(Cl)ncnc1N/N=C/c1cccc(O)c1 | . | 21% | -24% | -7% | -21% | -26%
CCN(CC)CCCn1c(=S)[nH]c2ccccc2c1=O | -7% | 29% | -30% | -3% | 56µM* | 18%
S=C(NCCc1ccccc1)N1CCN(Cc2ccccc2)CC1 | -9% | ? | 56µM* | -4% | 4.5µM* | -1%
Cc1nn(-c2ccccc2)c(Cl)c1/C=C1\SC(=S)N(CCCCCC(=O)O)C1=O | -26% | ? | ? | 24µM* | ? | ?
Oc1ccc2ccccc2c1C=Nc1ccc(Cl)cn1 | -28% | -20% | -10% | 17µM* | 25µM* | -6%
COc1ccc(/C=N/Nc2nncc3ccccc23)cc1 | -6% | 27% | 25µM* | -28% | 28µM* | 3%
CCN(Cc1nc2ccccc2c(=O)[nH]1)C(=O)c1ccc(C)c(NC(=O)c2ccco2)c1 | 2% | 38% | 5% | -16% | -12% | 2%
CCOc1ccc(CCNC(=O)C(CCC(N)=O)NC(=O)OCc2ccccc2)cc1OCC (stereo not drawn) | -5%[2.29 µM] | 21% | -34% | 3% | -2% | -1%
CC(O)CN(C)C (stereo not drawn) | . | . | . | . | . | -5%
COc1cccc(CN2CCN(C(=O)c3ccco3)CC2)c1OC | . | 45µM* | . | -4% | 5.6µM* | 14%
O=C(CN1CCN(c2ccc(F)cc2)CC1)Nc1nccs1 | . | 17% | ? | 24µM* | ? | -6%
CCOC(=O)CC(NC(=O)c1cc2cc(OC)ccc2oc1=O)c1ccc(OC)cc1 (stereo not drawn) | . | 25% | -5% | . | 6% | -16%
c1csc(-c2nn3c(Cn4nnc5ccccc54)nnc3s2)c1 | 8% | 34% | 3% | -9% | -11% | 14%
COc1ccc(N2CCN(CCC(=O)c3ccc4ccccc4c3)CC2)cc1 | . | -10% | ? | 6.7µM* | ? | 71µM*
Cc1cc(-n2c(C)cc(C(=O)CSc3nnnn3-c3ccccc3)c2C)no1 | -1% | 21% | . | 2% | -8% | 10%
CCCCn1c(-c2nn(C)c(C)c2Cl)n[nH]c1=S | 1% | -30% | 11%[57.1 µM] | -15% | 8.9µM* | 1%
c1csc(-c2nn3c(Cn4cnc5ccccc54)nnc3s2)c1 | 5% | ? | 2% | 21µM* | -33% | -37%
CC(=O)c1ccc(N2CCN(c3ccc(S(=O)(=O)NCCCN(C)C)cc3[N+](=O)[O-])CC2)cc1 | -19% | -6% | . | 0% | ? | -11%
COCCCN1CC(=O)N2C(c3cccc(OC)c3OC)c3[nH]c4ccccc4c3C[C@H]2C1=O (stereo partly drawn) | . | 10% | -8% | 2% | -22% | 2%
CCNc1ncc2nc(C)c(=O)n(C)c2n1 | . | . | . | . | . | 5%
Cc1ccc(-n2ncc3c2CC(C)(C)CC3NC(=O)CCCN2CCCCC2=O)cc1 (stereo not drawn) | . | 6% | -5% | 27µM* | ? | -17%
CCOc1cc2c(C#N)c(N(CC)CC)nc(N)c2c(N)n1 | . | 48% | . | -3% | -12% | 45µM*
CN(/C(=N/S(=O)(=O)c1cccs1)c1ccccc1)c1ccccc1 | 4% | 0% | 8% | 0% | -24% | -3%
Clc1ccccc1-c1nnc2sc(C3COc4ccccc4O3)nn12 (stereo not drawn) | -8% | -22% | 1% | ? | -15% | ?
COc1ccc(CN2CCN(S(=O)(=O)c3ccccc3)CC2)c(OC)c1OC | . | ? | . | 0% | 22µM* | -13%
CC(C1CC1)N(Cc1ccccc1)C(=S)Nc1ccccc1 (stereo not drawn) | 18% | 46% | -1% | -14% | -18% | -14%
